Laboratory results published in PubChem BioAssay (NCATS).
Inconclusive results are not listed. Where a call stands in place of a potency, no number is given. Activity calls are given as the source filed them. Unless noted, calls come from the whole dose curve.

How the values were obtained:
[1] = qHTS for Inhibitors of the Functional Ribonucleoprotein Complex (vRNP) of Lassa (LASV) Arenavirus: LASV Primary Screen - GLuc reporter signal (AID 1347082; calls by dose curve; tested in HEK293 reporter line; note: nearly all actives have a fitted effect of over 60% in size; note: potency is the fitted concentration of half-maximal effect)
[2] = qHTS for Inhibitors of the Functional Ribonucleoprotein Complex (vRNP) of Lassa (LASV) Arenavirus: Viability assay - alamar blue signal for LASV Primary Screen (AID 1347083; calls by dose curve; tested in HEK293 reporter line; note: nearly all actives have a fitted effect of over 80% in size; note: potency is the fitted concentration of half-maximal effect)
[3] = qHTS for Inhibitors of the Functional Ribonucleoprotein Complex (vRNP) of Lymphocytic Choriomeningitis Arenaviruses (LCMV): Viability assay - alamar blue signal for LCMV Primary Screen (AID 1347085; calls by dose curve; tested in HEK293 reporter line; note: nearly all actives have a fitted effect of over 80% in size; note: potency is the fitted concentration of half-maximal effect)
[4] = target: Nucleoprotein (Lymphocytic choriomeningitis virus (strain Armstrong)) (UniProt P09992); experiment: qHTS for Inhibitors of the Functional Ribonucleoprotein Complex (vRNP) of Lymphocytic Choriomeningitis Arenaviruses (LCMV): LCMV Primary Screen - GLuc reporter signal (AID 1347086); note: nearly all actives have a fitted effect of over 70% in size; note: potency is the fitted concentration of half-maximal effect
Nucleoprotein (Lymphocytic choriomeningitis virus (strain Armstrong)), sequence (P09992 whole entry, looked up): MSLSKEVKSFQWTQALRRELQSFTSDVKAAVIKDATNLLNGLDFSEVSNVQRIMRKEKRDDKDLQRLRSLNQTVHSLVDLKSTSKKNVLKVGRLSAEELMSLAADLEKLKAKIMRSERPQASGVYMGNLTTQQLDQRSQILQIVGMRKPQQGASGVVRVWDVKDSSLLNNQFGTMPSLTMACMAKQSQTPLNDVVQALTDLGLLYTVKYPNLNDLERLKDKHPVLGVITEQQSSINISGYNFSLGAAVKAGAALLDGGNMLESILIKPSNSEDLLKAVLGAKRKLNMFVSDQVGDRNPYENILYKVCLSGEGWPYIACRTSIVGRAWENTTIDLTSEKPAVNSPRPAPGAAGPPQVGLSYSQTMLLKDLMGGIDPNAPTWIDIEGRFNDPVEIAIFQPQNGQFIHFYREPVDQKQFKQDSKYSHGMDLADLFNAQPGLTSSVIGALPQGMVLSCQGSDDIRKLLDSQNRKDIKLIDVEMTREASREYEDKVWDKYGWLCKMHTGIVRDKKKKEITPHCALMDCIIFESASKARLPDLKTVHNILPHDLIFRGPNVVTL

[5] = Cytotoxicity counterscreen for inhibitors of SARS-CoV-2 cell entry (AID 1645845); note: nearly all actives have a fitted effect of over 50% in size
Summary of the method: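 48 h compound treatment (after 1 h preincubation), HEK293-ACE2 cells, 37 C/5% CO2; ATP luminescence endpoint; normalized to cell wells and media blanks.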

[6] = Primary qHTS to identify inhibitors of SARS-CoV-2 cell entry (AID 1645846); conditions: activity change, negative = inhibition: at 57.1 µM (top of the series) unless noted; note: nearly all actives have a fitted effect of over 45% in size
Summary of the method: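 HEK293-ACE2 (Expi293F, stable hACE2), 1500 cells/well, o/n 37C; cpd 23 nL pin, 1 h; MLV-PP w/ SARS-CoV-2-S (Wuhan-Hu-1, Δ19 C-term); 48 h 37C; Bright-Glo luminescence; normalized vs S-PP and bald PP.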

SMILES | Potency [1] | Potency [2] | Potency [3] | Potency [4] | activity change, negative = cytotoxicity [5] | activity change, negative = inhibition [6] | Potency [5] | Potency [6]
Cn1c(CNc2ccc(C(=N)N)cc2)nc2cc(C(=O)N(CCC(=O)O)c3ccccn3)ccc21 | inactive | inactive | inactive | inactive | -8.56% [at 0.702 µM] (inactive) | -9.36% [at 0.702 µM] |  | 
C[Se]CCC(N)C(=O)O (configuration not stated) | inactive | inactive | inactive | inactive |  | -2.1% [at 114 µM] | inactive | 
CC(=O)SCC(Cc1ccccc1)C(=O)NCC(=O)OCc1ccccc1 (configuration not stated) | 1.09 µM (active) | 0.432 µM (active) | 0.172 µM (active) | 0.273 µM (active) |  | -34.7% | inactive | 
CCCC1OC2C[C@@H]3[C@H]4CCC5=CC(=O)C=C[C@]5(C)[C@H]4C(O)C[C@]3(C)[C@]2(C(=O)CO)O1 (some centres not stated) | inactive | inactive | inactive | inactive |  |  | inactive | 
CC1CCC(C(=O)N(c2cc(C#CC(C)(C)C)sc2C(=O)O)C2CCC(O)CC2)CC1 (configuration not stated) | inactive | inactive | inactive | inactive |  |  | inactive | 
COc1ccc(CC2=NN3C([C@@H](CCc4ccccc4)[C@@H](C)O)=NC(C)C3C(=O)N2)cc1OC (some centres not stated) | inactive | inactive | inactive | inactive |  |  | inactive | inactive
CC(C)(C)OC(=O)N[C@H]1CCCCCC=C[C@@H]2C[C@@]2(C(=O)NS(=O)(=O)C2CC2)NC(=O)[C@@H]2C[C@@H](OC(=O)N3Cc4cccc(F)c4C3)CN2C1=O | inactive | inactive | inactive | inactive |  |  | inactive | 
Nc1nccc(-c2ccc3noc(-c4ccc(Cl)cc4)c3c2)n1 | 2.43 µM (active) | 7.69 µM (active) | 6.85 µM (active) | 4.85 µM (active) |  |  | inactive | 
CN1CC(=O)NC1=NC(=O)Nc1cccc(Cl)c1 | inactive | inactive | inactive | inactive |  | -1.73% | inactive | 
NCc1c[nH]c(=S)n1[C@H]1CCc2c(F)cc(F)cc2C1 | inactive | inactive | inactive | inactive |  | -19.7% | inactive | 
Cc1cnc(C(=O)O)c[n+]1[O-] | inactive | inactive | inactive | inactive |  | -9.41% | inactive | 
CN(C[C@@H]1COCCO1)S(=O)(=O)Nc1ccc2ccc3ncc(-c4cnn(C)c4)cc3c(=O)c2c1 | inactive | inactive | inactive | inactive |  |  | inactive | 
C[C@H](CCC(=O)O)[C@H]1CCC2C3C[C@H](O)[C@@H]4C[C@H](O)CC[C@]4(C)C3CC[C@@]21C (some centres not stated) | inactive | inactive | inactive | inactive |  |  | inactive | 
O=C(O)c1cc(O)c2c(c1)C(=O)c1cccc(O)c1C2=O | inactive | inactive | inactive | inactive |  |  | inactive | 
O=c1ccn([C@@H]2O[C@H](CO)[C@H](O)[C@@H]2F)c(=O)[nH]1 | 4.85 µM (active) | 6.11 µM (active) | 4.32 µM (active) | 3.06 µM (active) |  | -22.4% | inactive | 
CC(C)(F)C[C@H](N[C@@H](c1ccc(-c2ccc(S(C)(=O)=O)cc2)cc1)C(F)(F)F)C(=O)NC1(C#N)CC1 | inactive | inactive | inactive | inactive |  |  | inactive | 
COc1cccc2c(NCc3ccccc3)nc(-n3c(N)nc4ccccc43)nc12 | inactive | inactive | inactive | inactive |  |  | inactive | 
O=C(Nc1ccccc1Br)N[C@@H]1CCN(c2ccc(C(F)(F)F)cn2)C1 | inactive | inactive | inactive | inactive |  | -27.3% | inactive | 
C[C@H](NC(=O)[C@@H](O)c1cc(F)cc(F)c1)C(=O)N[C@@H]1C(=O)N(C)c2ccccc2-c2ccccc21 | inactive | inactive | inactive | inactive |  |  | inactive | 
Nc1cccc(-c2cc3c(Oc4cccc(O)c4)ncnc3[nH]2)c1 | inactive | 34.3 µM (active) | 30.6 µM (active) | inactive |  | -8.51% | inactive | 
C=Cc1c(C)c2cc3nc(cc4[nH]c(cc5nc(cc1[nH]2)C(C)=C5CCC(=O)O)c(CCC(=O)OC)c4C)[C@@]1(C)C3=CC=C(C(=O)OC)[C@H]1C(=O)OC | 1.72 µM (active) | 0.344 µM (active) | 0.172 µM (active) | 0.217 µM (active) |  |  | inactive | 
O=C(NCc1ccncc1)C12C[C@H]3C[C@@H](C1)CC(c1ccc(Cl)cc1)(C3)C2 | inactive | inactive | inactive | inactive |  |  | inactive | 
Cc1cncc2cccc(S(=O)(=O)N3CCCN(C(=O)CN)C[C@@H]3C)c12 | inactive | inactive | inactive | inactive |  | -30.7% | inactive | 
O=c1oc2cc(O)ccc2s1 | inactive | inactive | inactive | inactive |  | -12.6% | inactive | 
C=C(C)[C@@H]1CC[C@]2(C)CC[C@]3(C)[C@H](CC[C@@H]4[C@@]5(C)CC[C@H](O)C(C)(C)[C@H]5CC[C@]43C)[C@@H]12 | inactive | inactive | inactive | inactive |  |  | inactive | 
C[C@H](c1ccc(F)cc1CCCC(=O)O)N(c1cc(F)ccc1F)S(=O)(=O)c1ccc(Cl)cc1 | inactive | inactive | inactive | inactive |  |  | inactive | 
COc1ccc(S(=O)(=O)Nc2cc(-c3c(O)ccc4ccccc34)c(O)c3ccccc23)cc1 | inactive | inactive | inactive | inactive |  |  | inactive | 
CCn1cc(-c2ccnc3[nH]c(-c4cccc(CN(C)C)c4)cc23)c(-c2ccc(NC(=O)N(C)C)cc2)n1 | 13.7 µM (active) | 4.85 µM (active) | 2.43 µM (active) | 3.43 µM (active) |  |  | inactive | 
CC[C@H](C)n1cc(C)c2c(C(=O)NCc3c(C)cc(C)[nH]c3=O)cc(-c3ccc(N4CCNCC4)nc3)cc21 | inactive | inactive | inactive | inactive |  |  | inactive | 
